# Reference: publication PMC11442847
# Molecular target: Tubulin alpha-1C chain (UniProt Q9BQE3)
# Assay: cross-link between two proteins; cross-linking mass spectrometry
# Chain of UniProt Q9BQE3 (Q9BQE3 whole entry): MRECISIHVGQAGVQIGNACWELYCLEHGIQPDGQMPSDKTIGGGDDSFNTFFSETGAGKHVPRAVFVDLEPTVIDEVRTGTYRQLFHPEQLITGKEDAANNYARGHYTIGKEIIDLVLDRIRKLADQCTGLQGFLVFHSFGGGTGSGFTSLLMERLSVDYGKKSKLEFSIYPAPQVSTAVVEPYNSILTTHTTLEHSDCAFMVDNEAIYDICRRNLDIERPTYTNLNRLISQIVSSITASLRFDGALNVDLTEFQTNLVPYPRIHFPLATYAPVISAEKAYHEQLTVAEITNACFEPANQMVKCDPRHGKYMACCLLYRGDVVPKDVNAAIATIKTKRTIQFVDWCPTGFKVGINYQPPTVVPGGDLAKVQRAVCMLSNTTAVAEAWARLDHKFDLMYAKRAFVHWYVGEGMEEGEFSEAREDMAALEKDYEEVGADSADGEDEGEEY
substance,measurement,value
"Tubulin beta chain, P07437",listed as a hit,yes
